Test results: PubChem BioAssay (NCI)
The panel holds about 79,000 compounds, 15% with a hit somewhere; the sample as a whole holds those more often. Active and inactive are the calls of the source. No stated cut-off is given here; in the data, active means growth inhibition above about 70%; inactive means the rest. Where a SMILES comes first, the peptide text is derived from it. [ ]: non-standard residue; d: D form. The star is where a group is joined. ξ: configuration not given here. Cbz = O=C(OCc1ccccc1)*; ξT = CC(O)C(N)C(=O)O

Legend:
[1] = NCI Yeast Anticancer Drug Screen. Data for the rad50 strain (AID 155);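 further: 0% = growth of vehicle-only cultures of the same strain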; settings: S. cerevisiae rad50 strain growth inhibition; at 50.0 µM; stronger effect = higher value
How it was run: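 Growth of the mutant yeast was measured after compound exposure and referenced to vehicle-treated cultures.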

[2] = NCI Yeast Anticancer Drug Screen. Data for the mec2-1 strain (AID 157); settings: S. cerevisiae mec2-1 strain, at 50.0 µM, stronger effect = higher value
How it was run: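 Test agents were screened against the mec2-1 yeast strain, with defined DNA repair or cell cycle alteration. Growth was scored as inhibition against vehicle-only controls.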

[3] = NCI Yeast Anticancer Drug Screen. Data for the sgs1 mgt1 strain (AID 161);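 further: 0% = growth of cultures given vehicle only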; settings: S. cerevisiae sgs1 mgt1 strain, at 50.0 µM, stronger effect = higher value
How it was run: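 Read-out: growth inhibition vs vehicle controls. Cells: mutant yeast strain deficient in DNA damage repair.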

[4] = NCI Yeast Anticancer Drug Screen. Data for the cln2 rad14 strain (AID 165);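 further: 0% = growth equal to vehicle treated cultures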; settings: S. cerevisiae cln2 rad14 strain, at 50.0 µM, stronger effect = higher value
How it was run: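 Growth of compound-exposed yeast (cln2 rad14 genotype) measured and expressed as inhibition relative to vehicle.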

[5] = NCI Yeast Anticancer Drug Screen. Data for the bub3 strain (AID 167); settings: S. cerevisiae bub3 mutant strain, at 50.0 µM, stronger effect = higher value
How it was run: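 Whole-cell yeast assay. The mutant strain was incubated with compounds, and growth inhibition was determined by comparison with vehicle-treated cells.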

[6] = NCI Yeast Anticancer Drug Screen. Data for the mlh1 rad18 strain (AID 175); settings: S. cerevisiae mlh1 rad18 strain growth inhibition; at 50.0 µM; stronger effect = higher value
How it was run: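 In this whole-cell yeast screen, a strain with altered DNA damage repair is challenged with compound, and its growth is measured against matched vehicle-treated controls.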

Measured: growth inhibition

CC(C)(C)c1ccc(OS(=O)(=O)c2ccccc2)c(Cl)c1
inactive: [1] -8.25% | [2] -1.15% | [3] -1.55% | [4] -14.1% | [5] 1.5% | [6] 0.85%

C1C2CC3CC1CC(c1nn4c(C56CC7CC(CC(C7)C5)C6)nnc4s1)(C2)C3
inactive: [1] -20.4% | [2] -12.8% | [3] -9.1% | [4] 11.2% | [5] -12.4% | [6] -17.9%

Cc1ccc(N(CN2C(=O)CCC2=O)CS(=O)(=O)c2ccc(Cl)cc2)cc1
inactive: [1] 10.4% | [2] 3.5% | [3] -0.45% | [4] 14.7% | [5] -3.4% | [6] -19.6%

Cc1cc(N=Nc2cc(Br)cc(Br)c2)cc(C)c1N
inactive: [1] 10.8% | [2] 1.3% | [3] 18.1% | [4] -12.2% | [5] 3.55% | [6] 7.65%

ClCc1ccc(-c2ccccc2)cc1
inactive: [1] 48.8% | [2] 16.4% | [3] 19.7% | [4] 26.7% | [5] 8.7% | [6] 47%

COc1cc(/C=C/Cc2cc3c(cc2O)OCO3)cc(OC)c1OC
inactive: [1] 0.7% | [2] -15.6% | [3] 0.55% | [4] -21.6% | [5] -1.9% | [6] 0.75%

COc1ccc(-c2cc(=O)c3cc(C)c(C)c(C#N)c3o2)cc1
inactive: [1] -25.9% | [2] -29.6% | [3] -35.8% | [4] -17.5% | [5] -29.9% | [6] -37.5%

Cn1c(=O)c(-c2ccccc2)c(O)c2ccccc21
inactive: [1] 14.8% | [2] 12.4% | [3] -2.4% | [4] 27.4% | [5] -8.1% | [6] -20.4%

CN(CCO)c1cnn(CCO)c(=O)c1Cl
inactive: [1] -14.9% | [2] -8.25% | [3] -17.6% | [4] -6.15% | [5] 8.2% | [6] -7.45%

Clc1ccc(/C=C2/c3ccccc3-c3nc4ccccc4cc32)cc1
inactive: [1] -1.1% | [2] 24% | [3] 23.8% | [4] -24.9% | [5] -9.4% | [6] 6.85%

OCC1NC(COC2OC(CO)C(O)C(O)C2O)C(O)C(O)C1O (stereo unspecified)
inactive: [1] -17.5% | [2] -14.9% | [3] -19% | [4] 17.1% | [5] -0.25% | [6] -6.25%

O=C(OCC(COC(=O)c1ccccc1)OC(=O)c1ccccc1)c1ccccc1
inactive: [1] -7.15% | [2] 2.15% | [3] 8.8% | [4] -24.6% | [5] 38.8% | [6] 0.65%

O=C(Cc1ccccc1)Nc1ccc([N+](=O)[O-])cc1Cl
inactive: [1] 4.95% | [2] 16.1% | [3] 23.4% | [4] 2.1% | [5] 6.5% | [6] 38.1%

CC(C)C(O)C[N+](=O)[O-] (stereo unspecified)
inactive: [1] 66.3% | [2] 6.8% | [3] 20.3% | [4] 6.25% | [5] 13.6% | [6] 16.6%

CCOc1c[n+](C)c(/C=C/c2ccccc2)s1
inactive: [1] 3.15% | [2] -11.6% | [3] -3.25% | [4] -9.3% | [5] -0.45% | [6] -20.9%

CC(C)CCOC(=O)CC(CC(=O)OCCC(C)C)C(=O)OCCC(C)C
inactive: [1] 20.9% | [2] -14.5% | [3] 6.35% | [4] 5.9% | [5] -18.1% | [6] 8.15%

Cc1ccc2c(c1)C(C1=CCCc3ccc(C)cc31)=CCC2
inactive: [1] 10.2% | [2] -16.5% | [3] 9.05% | [4] 10.3% | [5] 8.2% | [6] 13.8%

CCOC(=O)Cc1nc2sc3c(c2c(=O)[nH]1)CCCC3
inactive: [1] 10.4% | [2] 1.8% | [3] 22.4% | [4] -0.9% | [5] 3.9% | [6] 17.2%

CC(=O)CCn1c(=S)sc2ccccc21
inactive: [1] -6.3% | [2] 30.2% | [3] 59.5% | [4] 12.2% | [5] 29.7% | [6] -28.6%

Oc1ccc(C=NCCN=Cc2ccc(O)cc2)cc1
inactive: [1] 9.55% | [2] -17.4% | [3] -14.8% | [4] -24.2% | [5] 5.1% | [6] 12.1%

CC1=NN(C(=O)c2ccncc2)C(=O)C1N=Nc1ccc([N+](=O)[O-])cc1Cl (stereo unspecified)
inactive: [1] 47.1% | [2] 9.95% | [3] 21.3% | [4] -26.1% | [5] -2.1% | [6] 14.1%

COC(=O)c1cc2c(cc1CC(Cc1ccc3c(c1)CCC3)C(=O)OC)CCC2 (stereo unspecified)
inactive: [1] 27.9% | [2] 1.25% | [3] -21.6% | [4] -34.1% | [5] 3.95% | [6] -4.65%

O=C(NCc1ccc2ccc3cccnc3c2n1)c1ccc[n+](Cc2ccccc2)c1
inactive: [1] -6.1% | [2] -11.6% | [3] 5.65% | [4] 3.5% | [5] 10.1% | [6] 1.75%

CCCCC(CC)COCCC(=O)O (stereo unspecified)
inactive: [1] -9.55% | [2] -8.55% | [3] -4.25% | [4] -55.9% | [5] -19.8% | [6] -18.8%

CN(C)c1ccc(N=Cc2ccc3c(c2)OCO3)cc1
inactive: [1] -6.65% | [2] 6.3% | [3] -15.3% | [4] -18.1% | [5] -6.1% | [6] -0.05%

Cc1c([N+](=O)[O-])cc2c(c1[N+](=O)[O-])C(C(C)C)CCC2(C)C (stereo unspecified)
inactive: [1] -1.5% | [2] -25.2% | [3] 9.65% | [4] 29.2% | [5] -40.4% | [6] -5%

Cc1cccc(Cc2ccccc2C(=O)c2ccccc2)c1C
inactive: [1] 5.75% | [2] -6.75% | [3] -5.5% | [4] -19.2% | [5] 7.4% | [6] -17.1%

Cc1ccc2c(c1)OC(=O)CC2
inactive: [1] 10.3% | [2] -9.65% | [3] -3.25% | [4] -18.8% | [5] -4.1% | [6] -4.3%

CC(O)C(NC(=O)CNC(=O)CNC(=O)OCc1ccccc1)C(=O)O (stereo not drawn) (Cbz-Gly-Gly-[ξT]-OH)
inactive: [1] 7.2% | [2] -3.25% | [3] -2.45% | [4] 16.4% | [5] 6.65% | [6] 3.05%

CCN(CC)CC1c2ccccc2C(CNc2ccccc2)N1C (stereo unspecified)
inactive: [1] 4.5% | [2] 29.4% | [3] -10.1% | [4] 14.2% | [5] 5.65% | [6] 7.65%

Cc1cc2nc(-c3cc4cc(Cl)cc(Cl)c4oc3=O)[nH]c2cc1C
inactive: [1] 10.6% | [2] 17.8% | [3] 2.7% | [4] -5.4% | [5] 17.2% | [6] -0.4%

Nc1nc(N)c(-c2ccc(Cl)c(Cl)c2)c(COc2cccc3ccccc23)n1
active: [1] 98.7% | [2] 99% | [3] 99.2% | [4] 96.5% | [5] 98.1% | [6] 98.7%

CC(=Nc1ccccc1)NO
inactive: [1] 1.9% | [2] 14% | [3] 3.7% | [4] 3.5% | [5] -8.1% | [6] 2.1%

c1ccc(-c2c(-c3cccs3)[nH]c(-c3cccs3)c2-c2ccccn2)nc1
inactive: [1] -6.7% | [2] 17.1% | [3] 45.7% | [4] -29.4% | [5] -6.6% | [6] -57%

CC1(C)OC(=O)ON(Cc2ccccc2)C1=O
inactive: [1] -4.45% | [2] -2.85% | [3] 2.2% | [4] 2.35% | [5] 3.3% | [6] -13.4%

O=C1NC(c2cccc3ccccc23)Nc2ccccc21 (stereo unspecified)
inactive: [1] 3.05% | [2] -14.8% | [3] 9.2% | [4] -6.6% | [5] 0.85% | [6] 0.8%

O=CCC(=O)c1ccc(Br)cc1
inactive: [1] 8.95% | [2] 3.15% | [3] 2.3% | [4] 2.45% | [5] -11.7% | [6] 6.85%

CC(C)CC(=O)OC1=C(O)C(=O)C(OC(=O)CC(C)C)=C(O)C1=O
inactive: [1] -5.45% | [2] -13.7% | [3] 2.1% | [4] -62.4% | [5] 0.1% | [6] 5.65%

NC12CC3CC(C1)CC(C(=O)O)(C3)C2
inactive: [1] 1.65% | [2] 3.05% | [3] -2.75% | [4] 3.45% | [5] 6.7% | [6] -7.1%

C=CCNC(=S)Nc1cc(Cl)ccc1OC
inactive: [1] 6.15% | [2] 8.45% | [3] -2.45% | [4] -5.45% | [5] 1.2% | [6] 7.1%

CC1CN=C(N(C(=O)Nc2ccc(Cl)c(Cl)c2)c2ccccc2)S1 (stereo unspecified)
inactive: [1] -47.3% | [2] 3.6% | [3] -5.7% | [4] 23.8% | [5] -2.55% | [6] -3.3%
